Results on 89 compounds are retold here after article PMC13083723 (Patterns, 2026).

Molecules are shown by their SMILES. Among all 5,400 compounds or so, about 190 (3.5%) showed an effect of 50% or more. The sample as a whole holds a higher share of strong results than the screen did.

The test system of this assay is Vero-E6. Briefly: primary screen, phospholipidosis by LipidTOX staining; higher = more effect of the substance. The conditions noted are these: 10 µM. How it is done: To measure drug-induced PLD in Vero-E6 cells, we used the HCS LipidTOX Red Phospholipidosis Detection Reagent (Invitrogen, #H34351), which is non-toxic to cell growth and remains well retained after aldehyde fixation. In this setup, compounds (at 10 μM concentration) and controls (amiodarone: 10 μM concentration; DMSO: 0.1 v/v %) were added to clear-bottom, 384-well plates (PhenoPlate 384-well, black, optically clear flat bottom, tissue-culture treated, Revvity #6057302) using the Echo Liquid Handler (Labcyte).
Regarding `OCc1ccc(-c2nn(Cc3ccccc3)c3ccccc23)o1`, the result_ITMP is on record as -1.24%.

`O=C(NCCN1CCOCC1)c1ccc(Cl)cc1`: the result_ITMP is -6.19%. Regarding `NC(Cc1c[nH]c2ccc(O)cc12)C(=O)O` (centres unmarked), the result_ITMP was found to be -1.81%. For `CN(C)CCC=C1c2ccccc2C=Cc2ccccc21` the value was 71.1%; for `CC(=O)NCCc1c[nH]c2ccccc12`, -3.74%. For `CO[C@@H]1[C@H](OC(=O)NC(=O)CCl)CC[C@]2(CO2)[C@H]1[C@@]1(C)O[C@@H]1CC=C(C)C` the value was 16.1%; for `CN(C)[C@@H](CCOc1cccc2ccccc12)c1ccccc1`, 43.4%. `c1ccc2c(CCNc3ccc(Nc4ccncc4)cc3)c[nH]c2c1`: the result_ITMP worked out at 74%. `N[C@H]1CC[C@H](N[C@@H]2C[C@H]2c2ccccc2)CC1`: the result_ITMP stood at 65.7%. Next, `O=C([O-])c1ccccc1-c1c2cc(I)c(=O)c(I)c-2oc2c(I)c([O-])c(I)cc12`: 7.91%; `CCN[C@@H](C)Cc1cccc(C(F)(F)F)c1`: 3.76%. Next, `NC(N)=N/C(N)=N/CCc1ccccc1`: -1.11%. For `CN(C)CCOC1=Cc2ccccc2Sc2ccc(Cl)cc21` the value was 13.9%; for `Cc1cc(-c2ccc(/N=N/c3ccc4c(S(=O)(=O)[O-])cc(S(=O)(=O)[O-])c(N)c4c3O)c(C)c2)ccc1/N=N/c1ccc2c(S(=O)(=O)[O-])cc(S(=O)(=O)[O-])c(N)c2c1O`, 10.1%. For the compound `CCOc1nc2cccc(C(=O)O)c2n1Cc1ccc(-c2ccccc2-c2nc(=O)o[nH]2)cc1`, the result_ITMP is -0.57%. Turning to `C[C@@H]1C[C@H]2[C@@H]3CCC4=CC(=O)C=C[C@]4(C)[C@@]3(Cl)[C@@H](O)C[C@]2(C)[C@@]1(O)C(=O)CCl`, the result_ITMP was found to be 0.3%.

Turning to `COC(=O)C1=C(C)NC(C)=C(C(=O)OCCN2CCN(C(c3ccccc3)c3ccccc3)CC2)C1c1cccc([N+](=O)[O-])c1` (centres unmarked), the result_ITMP is 11.6%. Next, `CC(COc1ccccc1)N(CCCl)Cc1ccccc1` (centres unmarked): 0.48%. Consider `CC1(C)[C@H]2CC[C@@]1(C)[C@H](O)[C@@H]2O`, for which the result_ITMP worked out at -3.19%. For `CCNC(=O)N1CCN(CCCC(c2ccc(F)cc2)c2ccc(F)cc2)CC1` the value was 8.88%; for `O=S(=O)(NCCNC/C=C/c1ccc(Br)cc1)c1cccc2cnccc12`, 60.8%. Next, `C=CC(=O)Nc1cccc(Oc2nc(Nc3ccc(N4CCN(C)CC4)cc3)ncc2Cl)c1`: 70.5%; `CCC(=O)O[C@@H](OP(=O)(CCCCc1ccccc1)CC(=O)N1C[C@H](C2CCCCC2)C[C@H]1C(=O)[O-])C(C)C` (some centres unmarked): -3.03%; `O=C([O-])C(O)Cc1ccc(O)c(O)c1` (centres unmarked): 1.45%. For `Nc1ncnc2[nH]cnc12` the value was -2.75%.

As for `c1cc(Nc2cc(C3CC3)n[nH]2)nc(Nc2ccc3nc[nH]c3c2)n1`, the result_ITMP is given as -1.4%. As for `COc1ccc(C(=O)c2c(C)n(CCN3CCOCC3)c3ccccc23)cc1`, the result_ITMP was 0.58%.

Regarding `CCCC(CCC)C(=O)[O-]`, the result_ITMP came to -5.85%. For `O=C(NCCN1CCC2(CC1)C(=O)NCN2c1cccc(F)c1)c1ccc(F)c(F)c1` the value was 60.1%; for `CCC1=C[C@@H]2C[N@@]3CCc4c([nH]c5ccccc45)[C@@](C(=O)OC)(C2)[C@@H]13`, 6.61%; for `CN1CCN(c2ccc(-c3cccc(CN4CCOCC4)c3)cc2NC(=O)c2c[nH]c(=O)cc2C(F)(F)F)CC1`, -0.45%. Next, `Cc1ccc2c(c1)c1c3n2CCNC3CCC1` (centres unmarked): 51.5%. For `O=C([O-])[C@H](CC(=O)N1C[C@H]2CCCC[C@H]2C1)Cc1ccccc1` the value was -4.71%; for `CN/C(=N\C#N)NCCSCc1csc(N=C(N)N)n1`, 2.7%.

For the compound `CC[C@]1(O)C[C@@H]2C[N@@](CCc3c([nH]c4ccccc34)[C@@](C(=O)OC)(c3cc4c(cc3OC)N(C=O)[C@H]3[C@@](O)(C(=O)OC)[C@H](OC(C)=O)[C@]5(CC)C=CCN6CC[C@]43[C@@H]65)C2)C1`, the result_ITMP was 1.05%.

For `C#C[C@]1(OC(C)=O)CCC2C3CCC4=C/C(=N/O)CCC4C3CC[C@@]21CC` (some centres unmarked), the result_ITMP is given as 1.9%. Turning to `c1ccc(CNCc2ccc(CN3CCCNCCNCCCNCC3)cc2)nc1`, the result_ITMP is listed as -2%. For `COCC(=O)O[C@]1(CCN(C)CCCc2nc3ccccc3[nH]2)CCc2cc(F)ccc2[C@@H]1C(C)C` the value was 88.2%; for `CN1CCN(CC/C=C2/c3ccccc3Sc3ccc(S(=O)(=O)N(C)C)cc32)CC1`, 61.9%.

Take `CCCN1C[C@@H](NS(=O)(=O)N(CC)CC)C[C@@H]2Cc3c(O)cccc3C[C@H]21`: the result_ITMP was 0.96%. For `CN1CCC(CNc2ccc3ncc(-c4cccc(OC(F)(F)F)c4)n3n2)CC1` the value was 62.4%; for `CCCCN1CCC(CCC(=O)c2cc(Cl)c(N)cc2OC)CC1`, 5.01%; for `CC#C[C@@H](CC(=O)[O-])c1ccc(OCc2cccc(-c3ccc(C(F)(F)F)cc3)c2)cc1`, 2.55%. Next, `OC1(c2ccc(Cl)c(C(F)(F)F)c2)CCN(CCCC(c2ccc(F)cc2)c2ccc(F)cc2)CC1`: 36.2%; `CN1CCN(CCCN2c3ccccc3Sc3ccc(C(F)(F)F)cc32)CC1`: 81.3%. For `CCOc1cc(N2CCC(O)CC2)ccc1Nc1ncc2c(n1)N(C)c1ccccc1C(=O)N2C` the value was 4.79%; for `C[C@]12CC[C@H](O)CC1=CCC1C2CC[C@]2(C)C(=O)CC[C@@H]12` (some centres unmarked), 13.7%.

In the case of `C[C@H](CCC(=O)O)[C@H]1CC[C@H]2[C@@H]3CC[C@@H]4C[C@H](O)CC[C@]4(C)[C@H]3CC[C@]12C`, the result_ITMP is given as -0.58%.

`COc1cc2ncc(-c3ccccc3)nc2cc1OC`: the result_ITMP came to -10.1%. On to `Cc1onc(-c2ccccc2)c1C(=O)NC1C(=O)N2[C@@H]1SC(C)(C)[C@@H]2C(=O)[O-]` (some centres unmarked), for which the result_ITMP is on record as -4.06%. Turning to `COc1ccc(C(=O)/C(Cc2cc(OC)c(OC)c(OC)c2)=C(\C(=O)[O-])c2ccc3c(c2)OCO3)cc1`, the result_ITMP is given as -3.57%. Next, `C[C@@H]1CN(CC(=O)Nc2ccc3c(c2)Cc2cccc(-c4cc(=O)cc(N5CCOCC5)o4)c2S3)C[C@H](C)O1`: 4.24%; `CNC(=O)c1ccccc1Nc1nc(Nc2ccc(N3CCOCC3)cc2OC)ncc1Cl`: 3.78%; `COc1ccc(CCNCc2ccc(OCc3ccc(Cl)nc3)c(OC)c2)cc1OC`: 59.3%. Next, `CCCC(=O)[O-]`: -6.95%; `NC(=O)OC[C@@H]1[C@H](NC(=O)/C(=N\OCC(=O)[O-])c2csc(N)n2)C(=O)N1S(=O)(=O)[O-]`: 0.72%; `OCCN1CCN(CC/C=C2/c3ccccc3Sc3ccc(C(F)(F)F)cc32)CC1`: 83.6%. `CC(=O)Nc1ccc(C(=O)NC(C)(C)C)cc1`: the result_ITMP was -9.36%.

As for `COc1ccc2c3c([nH]c2c1)[C@H](CC(C)C)N1C(=O)[C@H](CCC(=O)OC(C)(C)C)NC(=O)[C@@H]1C3`, the result_ITMP turned out to be -1.42%.

In the case of `COc1cc2ncnc(Nc3ccc(Cl)cc3F)c2cc1OC`, the result_ITMP is -0.91%.

Turning to `CCC(=O)Nc1cccc(Oc2nc(Nc3ccc(N4CCN(C)CC4)cc3OC)ncc2Cl)c1`, the result_ITMP is given as -5.58%. Next, `COc1cc2nccc(Oc3ccc(NC(=O)C4(C(=O)Nc5ccc(F)cc5)CC4)cc3)c2cc1OC`: 0.07%. Next, `CN1C2CC[C@@H]1C[C@@H](OC(=O)[C@H](CO)c1ccccc1)C2`: -4.79%; `Nc1c(CC(=O)[O-])cccc1C(=O)c1ccc(Br)cc1`: 0.95%; `CCOc1ccc(-c2nc(-c3cccc4c3CCC4NCCO)no2)cc1OCC` (centres unmarked): 108%. Next, `Cc1ccc(C(=O)Nc2cccc(C(F)(F)F)c2)cc1Nc1nc(-c2cccnc2)nc2c1cnn2C`: -4.6%; `Oc1ccc2c3c1OC1C(O)CCC4(O)C(C2)N(CC2CCC2)CCC314` (centres unmarked): 1.96%; `CC(C)(N)c1cc(C(=O)N[C@@H]2CCc3ccc(OC4=C5CCC(=O)N=C5NC=C4)cc3C2)cc(C(F)(F)F)c1`: 28.9%.

As for `S=C(NC1CCCCC1)N1CCC(c2c[nH]cn2)CC1`, the result_ITMP is 1.61%. As for `CNCCCC12CCC(c3ccccc31)c1ccccc12`, the result_ITMP came out at 107%. Turning to `OC(CNc1ccccc1)Cn1c2ccc(Br)cc2c2cc(Br)ccc21` (centres unmarked), the result_ITMP amounted to -2.55%.

As for `Nc1ncccc1-c1nc2ccc(-c3ccccc3)nc2n1-c1ccc(C2(N)CCC2)cc1`, the result_ITMP is 91.9%. For the compound `COc1cc(N2CCC(N3CCN(C)CC3)CC2)ccc1Nc1ncc(Cl)c(Nc2ccccc2S(=O)(=O)C(C)C)n1`, the result_ITMP is reported as -2.93%. For `CCCCCCCCCC(=O)O[C@H]1CC[C@H]2[C@@H]3CCC4=CC(=O)CC[C@@H]4[C@H]3CC[C@]12C` the value was -0.22%; for `CC(CN(C)C)CN1c2ccccc2Sc2ccc(C#N)cc21` (centres unmarked), 42.4%; for `COc1ccc(Cc2nc(=O)c3c(C)nc([C@@H](CCCc4ccccc4)[C@@H](C)O)n3[nH]2)cc1OC`, 0.34%. Next, `CCc1oc2ccccc2c1C(=O)c1cc(Br)c(O)c(Br)c1`: 0.74%. Next, `COc1ccc(NC(=O)c2ccc(-c3ccc(-c4noc(C)n4)cc3C)cc2)cc1OCCN(C)C`: 81.5%; `Cn1ncnc1COc1nn2c(-c3cc(F)ccc3F)nnc2cc1C(C)(C)C`: -6.83%.

Turning to `C[C@@H](O)[C@H]1C(=O)N2C(C(=O)[O-])=C([C@H]3CCCO3)S[C@H]12`, the result_ITMP is given as -1.64%. For `C=C1/C(=C\C=C2/CCC[C@]3(C)[C@@H]([C@H](C)/C=C/[C@H](C)C(C)(C)O)CC[C@@H]23)C[C@@H](O)C[C@@H]1O` the value was -2.3%; for `CO[C@@]12[C@@H]3NC3CN1C1=C(C(=O)C(N)=C(C)C1=O)[C@@H]2COC(N)=O` (some centres unmarked), 0.39%; for `CC[C@@H](C)C[C@@H](C)CCCCCCCCC(=O)N[C@H]1C[C@@H](O)[C@@H](NCCN)NC(=O)[C@@H]2[C@@H](O)CCN2C(=O)[C@H]([C@H](O)CCN)NC(=O)[C@H]([C@H](O)[C@@H](O)c2ccc(O)cc2)NC(=O)[C@@H]2C[C@@H](O)CN2C(=O)[C@H]([C@@H](C)O)NC1=O`, -8.5%.

Consider `COc1ccc2c(c1)CN(C)CC2c1ccc(Cl)c(Cl)c1` (centres unmarked), for which the result_ITMP is on record as 12.7%.

With `CCC(=O)O[C@@H]1CC(=O)O[C@H](C)C/C=C/C=C/[C@H](OC(C)=O)[C@H](C)C[C@H](CC=O)[C@H](O[C@@H]2O[C@H](C)[C@@H](O[C@H]3C[C@@](C)(OC(C)=O)[C@@H](OC(=O)CC)[C@H](C)O3)[C@H](N(C)C)[C@H]2O)[C@H]1OC`, the result_ITMP is 7.16%. For the compound `Fc1cc(F)c2c(c1)[C@H]1C=CC[C@H]1C(c1cccnc1)N2` (mixture of isomers), the result_ITMP was -14.4%. For `CN1C2CCC1CC(OC(c1ccccc1)c1ccc(Cl)cc1)C2` (centres unmarked) the value was 98.3%; for `CN1[C@@H]2CC[C@H]1C[C@@H](OC(=O)C(O)c1ccccc1)C2` (some centres unmarked), -3.26%; for `C#CC[C@H](c1nc2cc(Cl)ccc2c(=O)n1Nc1ccccc1)N(CCCN)C(=O)c1cccc(Cl)c1F`, 68.4%.
